The campaign covered roughly 320,000 compounds. About 2,100 (0.66%) were called active. Roughly 53% stayed inconclusive and do not appear here. Calls follow the shape of the dose curve; as a rule, active = well fitted inhibition curve with a large enough effect in the signal ratio, with a control signal flat (not every such curve was filed as active); inconclusive = small, poorly fitted or top-dose-only effect, or effect the other way, or a change in a side signal; inactive = flat fitted curve, though single readings scatter; the % refers to the signal ratio. What follows is part of a selection rich in actives, with near analogues and random picks from the rest.

Consider 46 compounds from PubChem BioAssay AID2685 (National Center for Advancing Translational Sciences (NCATS), 2010).
Potency is read from the fitted curve at half-maximal effect.

This experiment is described as follows: qHTS Assay for Lipid Storage Modulators in Drosophila S3 Cells.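 As to cell number change: cells counted by Cell Tracker Red CMTPX staining in the red channel.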 As to lipid storage change, negative = inhibition: % is scaled to controls: 0 for no effect and ±100 for the full control effect. The following applies: BODIPY lipid droplet fluorescence, 18-24 h, cells fed with added oleic acid; cell number change: measured here: cell count max response; series mostly up to 46.1 µM; lipid storage change, negative = inhibition: at the top concentration. In short, it runs like this:
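Laser-scanning cytometry quantifies lipid droplet accumulation (500–530 nm total intensity; droplet/cell object ratio) in oleic acid-fed (400 uM added) Drosophila S3 cells treated with a concentration series. 20 uM Triacsin C defined 100% inhibition.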
(In general: qHTS replaces the single test concentration by a dilution series.)
Consider `COc1ccc(NC(=O)Nc2ccc(C(=O)N3CCOCC3)cc2)cc1OC`, for which the “lipid storage change, negative = inhibition” value was -17% (inactive) and the cell number change came to -17.3%. In the case of `CCCCCCCCCCOC(=O)c1csc2nnsc12`, the “lipid storage change, negative = inhibition” value is 2.92% (inactive) and the cell number change was 6.22%. Turning to `COc1ccccc1N1CCN(C(=O)C(=O)c2cn(CC(=O)N3CCCCCC3)c3ccccc23)CC1`, the Potency is 11.6 µM (active) and the cell number change is -23.8%. For `CCN(CC)C(c1ccc(F)cc1)c1nnnn1C1CCCCC1` (stereo not drawn), the compound was called inactive and the cell number change was -7.83%.

Turning to `O=C(CN1CCN(c2ccccc2F)CC1)Nc1ccc2c(c1)CCC2`, the “lipid storage change, negative = inhibition” value is 16.4% (inactive) and the cell number change was -8.56%.

On to `CCOC(=O)c1c(-c2ccccc2)csc1NC(=O)C1CCCO1` (stereo not drawn), for which the “lipid storage change, negative = inhibition” value was -8.83% (inactive) and the cell number change was -4.26%. Take `C/C(CC(=O)Nc1cccc(Cl)c1C)=N\NC(=O)Cc1csc(N)n1`: the “lipid storage change, negative = inhibition” value is -3.2% (inactive) and the cell number change is 22%. Turning to `COc1ccccc1C(=O)Nc1cccc(N(C)S(C)(=O)=O)c1`, the “lipid storage change, negative = inhibition” value was 8.7% (inactive) and the cell number change was -2.55%. On the same counts, the results for `CN(C)CCOc1ccc(C(C)(C)c2ccccc2)cc1` are 13.9% (inactive) and 10.7%. For `COc1ccc(Nc2c3c(nc4ccccc24)CCC3)cc1`, the “lipid storage change, negative = inhibition” value was 5.42% (inactive) and the cell number change amounted to 21.3%. For the compound `COc1ccc(CCNC(=O)COc2ccc(S(=O)(=O)N3CCOCC3)cc2)cc1`, the call was inactive.

In the case of `CCOC(=O)CN1C(=O)C(O)(c2c(C)[nH]c3ccccc23)c2ccccc21` (stereo not drawn), the call was inactive and the cell number change was 8.53%. In the case of `CC(=O)NCCc1nc2ccccc2n1Cc1ccccc1`, the “lipid storage change, negative = inhibition” value is -4.21% (inactive) and the cell number change is 18.1%. As for `Cc1cc(C)n2nc(Sc3ncccc3[N+](=O)[O-])nc2n1`, the “lipid storage change, negative = inhibition” value was -0.347% (inactive) and the cell number change worked out at -8.83%. Turning to `CCOC(=O)N1CCN(S(=O)(=O)N2CCCC(C(=O)NCCc3ccc(OC)c(OC)c3)C2)CC1` (stereo not drawn), the “lipid storage change, negative = inhibition” value was -9.88% (inactive) and the cell number change is -20.2%. With `CSC1=NNC(c2ccc(C(C)(C)C)cc2)=NN1`, the “lipid storage change, negative = inhibition” value was 3.5% (inactive) and the cell number change worked out at 21%. Turning to `CS(=O)(=O)N(CC(=O)N1CCCCC1)c1ccc(Cl)c(C(F)(F)F)c1`, the “lipid storage change, negative = inhibition” value is 3.58% (inactive) and the cell number change turned out to be 0.64%.

For the compound `O=C(CN1C(=O)CCC1=O)Nc1cccc(NC(=O)CN2C(=O)CCC2=O)c1`, the “lipid storage change, negative = inhibition” value was -8.67% (inactive) and the cell number change turned out to be -5.66%. On the same counts, the results for `Cc1ccc(N(Cc2cc3cc(C)ccc3[nH]c2=O)S(=O)(=O)c2ccccc2)cc1` are -0.784% (inactive) and -3.48%. Take `COc1ccc(-c2cc(C(=O)N3CCN(c4ncccn4)CC3)c3ccccc3n2)c(OC)c1`: the “lipid storage change, negative = inhibition” value is -1.54% (inactive). Regarding `O=C(O)c1cccnc1C(=O)O`, the “lipid storage change, negative = inhibition” value was 2.1% (inactive) and the cell number change worked out at -2.7%. As for `Cc1cccc(C)c1NC(=O)CN(C)C(=O)/C=C/c1cccs1`, the call was inactive and the cell number change was -17%.

As to `CC(=O)CCC(=O)NC1CCCc2c1cnn2-c1ccc(C(C)(C)C)cc1` (stereo not drawn), the Potency is 10.3 µM (active) and the cell number change stood at -14.2%. As for `Cc1ccccc1C(=O)NC1CCN(CC(=O)NCc2ccccc2)CC1`, the “lipid storage change, negative = inhibition” value was -3.57% (inactive) and the cell number change was found to be 13.5%. As for `CCOC(=O)c1c(NC(=O)COC(=O)c2cc(OC)c(OC)cc2[N+](=O)[O-])sc(C)c1CC`, the “lipid storage change, negative = inhibition” value is 7.82% (inactive) and the cell number change was -0.918%. For the compound `O=Cc1ccc(OCC(=O)Nc2ccccc2-c2ccccc2)cc1`, the “lipid storage change, negative = inhibition” value is 8.41% (inactive) and the cell number change worked out at 18%.

For `Nc1cc([N+](=O)[O-])ccc1O`, the Potency was 9.2 µM (active) and the cell number change was -17.1%. On to `COCCNS(=O)(=O)c1ccc(-c2ccc(Cl)cc2)cc1`, for which the “lipid storage change, negative = inhibition” value was -0.344% (inactive) and the cell number change is 8.47%. Regarding `COc1ccc(Nc2nnc(SCC(=O)Nc3ccc4[nH]c(=O)[nH]c4c3)s2)cc1`, the “lipid storage change, negative = inhibition” value is -11.5% (inactive) and the cell number change is -17.1%.

Take `O=C(Nc1ccc(C(=O)N2CCCCC2)cc1)Nc1cccc(Cl)c1`: the Potency is 13 µM (active). In the case of `O=C(O)c1ccc(N/N=C/c2cn(Cc3ccc(F)cc3)c3ccccc23)cc1`, the compound was called inactive and the cell number change is 0.719%. `Cc1ccc(C(=O)Nc2onc(C)c2C#N)cc1`: the outcome was inactive. Consider `COc1ccccc1NS(=O)(=O)c1ccc2c(c1)CCN2C(=O)CCC(=O)O`, for which the “lipid storage change, negative = inhibition” value was 11.3% (inactive) and the cell number change was determined as 0.926%. As to `COc1ccc(CC(=O)NNC(=O)COc2ccc(Br)cc2C)cc1OC`, the compound was classed as inactive and the cell number change was 1.07%. With `CN(C)c1ccc(NC(=O)CN2CCC(NC(=O)C3CCCCC3)CC2)cc1`, the “lipid storage change, negative = inhibition” value was -9.2% (inactive) and the cell number change is 6.84%. In the case of `CN(C)CCC1CCN(c2cc(C#N)c(C#N)cc2[N+](=O)[O-])CC1`, the “lipid storage change, negative = inhibition” value was 16.4% (inactive) and the cell number change is -1.99%. For the compound `COc1ccc(NC(=O)COC(=O)[C@@H]2CCCN2C(=O)c2cccs2)cc1`, the Potency is 29.1 µM (active) and the cell number change came out at 7.9%. For `CCN1C(=O)[C@H]2[C@@H](c3ccc(-c4ccc(OC)cc4)c(OC)c3)N3CCCC[C@@]3(C(=O)OC)[C@H]2C1=O`, the Potency is 5.8 µM (active) and the cell number change is -0.765%.

As for `O=C(O)Cc1sc(Nc2cccc3ccccc23)nc1-c1ccc(F)cc1`, the “lipid storage change, negative = inhibition” value was -9.11% (inactive) and the cell number change was 12.9%. For `Clc1ccc(NNc2ccnc3cc(Cl)ccc23)cc1`, the “lipid storage change, negative = inhibition” value is 7.38% (inactive) and the cell number change was 9.5%. The like results for `COc1ccc(CN2CCN(Cc3cccc(OC)c3)C(CCO)C2)cc1` (stereo not drawn) were, in that order, 15.7% (inactive) and 0.486%.

On to `Cc1nnc2n(c1=O)C(CS(=O)(=O)c1ccc3ccccc3c1)CS2` (stereo not drawn), for which the “lipid storage change, negative = inhibition” value is 7.18% (inactive) and the cell number change was 2.91%.

For `CC1CN(C(=O)c2ccc(COc3ccccc3Br)o2)CC(C)O1` (stereo not drawn), the “lipid storage change, negative = inhibition” value was 15.9% (inactive) and the cell number change is 21.6%. The like results for `CS/C(=N/S(=O)(=O)c1ccc(C)cc1)c1ccccc1` were, in that order, 19.1% (inactive) and -26.1%. On the same counts, the results for `CCC(=O)Nc1ccc(/C=C(\C(C)=O)C(=O)c2ccccc2)cc1` are -21.8% (inactive) and -16.8%. As to `CCN(c1ccccc1)S(=O)(=O)c1cc([N+](=O)[O-])ccc1N`, the “lipid storage change, negative = inhibition” value is 0.407% (inactive) and the cell number change came to 7.82%.
